{
  "source": "PubChem BioAssay (Tox21)",
  "note": "Inconclusive results are not listed. Where a call stands in place of a potency, no number is given. Where a structure was tested more than once in an assay, its records may differ in their call. Activity calls are given as the source filed them. Calls come from the whole dose curve; as a rule, active = well fitted cell-killing curve with a large enough effect in the repeat runs; inconclusive = weak or mixed curves, or effect the other way; inactive = no such curve, though single readings can be large or run the other way.",
  "data": [
    {"assay": "qHTS assay to identify small molecule agonists of the estrogen receptor alpha (ER-alpha) signaling pathway in the presence of an antagonist - cell viability counter screen (AID 1259386);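 note: cells exposed to compounds for 22 h at 37 °C before the viability read; nearly all actives have a fitted effect of over 30% in size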; note: potency is the fitted concentration of half-maximal effect", "details": "VM7Luc4E2 viability, CellTiter-Fluor fluorescence, 22 h; series mostly up to 92.4 µM", "from_the_text": "National Center for Advancing Translational Sciences [NCATS]\nNIH Chemical Genomics Center [NCGC]\nU.S. Environmental Protection Agency [EPA]\nNational Institutes of Environmental Health Sciences [NIEHS]\nNational Toxicology Program [NTP]\nU.S. Food and Drug Administration [FDA]\nEstrogen receptor (ER), a member of nuclear hormone receptor plays an important role in development, metabolic homeostasis and reproduction. Two subtypes of ER, ER-alpha and ER-beta, have similar expression patterns with some uniqueness in both types. Endocrine disrupting chemicals (EDCs) and their interactions with steroid hormone receptors like ER causes disruption of normal endocrine function. Therefore, it is important to understand the effect of environmental chemicals in ER signaling pathway. For identifying ER agonists, VM7Luc4E2 cell line has been used in the current assay.\nVM7Luc4E2 cell line (provided by Denison MS, University of California) endogenously expresses full-length ER-alpha and is stably transfected with a plasmid containing four estrogen responsive elements (ERE) upstream of a luciferase reporter gene. This current screening for measuring luciferase reporter gene activity using VM7Luc4E2 cells against Tox21 10K library collection is a confirmation study on agonist mode screening in presence of ER-antagonist (ICI-182,780) at 10.0nM final concentration. The cytotoxicity of the compounds was tested in parallel by measuring the cell viability using CellTiter-Fluor assay system (Promega, Madison, WI) in the same wells.\nTox21 Assay Protocol Summary:\nVM7Luc4E2 cells were cultured in phenol red free assay medium containing 10% charcoal stripped FBS for 5 days prior to the assay. The cells were dispensed at 4,000 cells in 4uL of assay medium per well into white wall/solid-bottom 1536-well plates (Corning Life Sciences, Corning, NY) using a Multidrop Combi (Thermo Fisher Scientific Inc., Waltham, MA) dispenser. After the assay plates were incubated at 37C and 5% CO2 for 24hr, 1uL of 10.0nM (final concentration) ICI-182,780 or assay buffer was added using two separate tips of Flying Reagent Dispenser (FRD, Aurora Discovery, San Diego, CA). Then 23nL of compounds dissolved in DMSO at 15 concentrations and positive controls or DMSO only was transferred to the assay plates by a Pintool station (Wako, San Diego, CA). The assay plates were incubated at 37C and 5% CO2 for 22hr. After 21hr incubation at 37C, 1uL/well CellTiter-Fluor reagent (Promega Corporation, Madison, WI) was added to each well using FRD and after 1hr incubation at 37C and 5% CO2, the fluorescence signal was measured on ViewLux plate reader (PerkinElmer, Shelton, CT).", "values": [
      {"compound": "CC1C(C)(C)C2=C(C(=O)CCC2)C1(C)C", "note": "(stereo not given)", "Potency": "inactive"},
      {"compound": "CC(C(=O)O)c1ccc(C(=O)c2cccs2)cc1", "note": "(stereo not given)", "Potency": "inactive"},
      {"compound": "COc1ccc(C2C(=O)c3ccccc3C2=O)cc1", "Potency": "inactive"},
      {"compound": "Cc1ccc(S(=O)(=O)NC(=O)NC2CCCCC2)cc1", "Potency": "inactive"},
      {"compound": "CC(C)(O)c1coc(S(=O)(=O)NC(=O)Nc2c3c(cc4c2CCC4)CCC3)c1", "Potency": "inactive"},
      {"compound": "CC(C)OC(=O)c1ccccc1C(=O)OC(C)C", "Potency": "inactive"},
      {"compound": "CCN(CC)c1ccc(C(=C2C=CC(=[N+](CC)CC)C=C2)c2ccc(S(=O)(=O)O)cc2S(=O)(=O)[O-])cc1", "Potency": "17.2 µM (active)"},
      {"compound": "O=C(O)CO", "Potency": "inactive"},
      {"compound": "CNS(=O)(=O)c1cc(C(=O)N2CCC(CCN3C4CCC3CC(n3c(C)nc5ccccc53)C4)(c3cccc(F)c3)CC2)c(Cl)cc1F", "note": "(stereo not given)", "Potency": "inactive"},
      {"compound": "CCO[Si](C)(CCCOCC1CO1)OCC", "note": "(stereo not given)", "Potency": "inactive"},
      {"compound": "CC(=O)c1ccc[nH]1", "Potency": "inactive"},
      {"compound": "CC(C)N=C=NC(C)C", "Potency": "inactive"},
      {"compound": "CC/C=C\\C/C=C\\C/C=C\\CCCCCCCC(=O)OCC", "Potency": "inactive"},
      {"compound": "CC(CO)(CO)C(=O)O", "Potency": "inactive"},
      {"compound": "O=C(O)CCC(=O)OC[C@@H](NC(=O)C(Cl)Cl)[C@H](O)c1ccc([N+](=O)[O-])cc1", "Potency": "inactive"},
      {"compound": "CCCCCCCCCCCSCC(=O)O", "Potency": "inactive"},
      {"compound": "CCCCCCCCCCCCCOC(=O)CCSCCC(=O)OCCCCCCCCCCCCC", "activity change, negative = cytotoxicity": "-1.3% [at 19 µM] (inactive)"},
      {"compound": "CCc1ccc(C)cc1", "Potency": "inactive"},
      {"compound": "COc1ccc(/C=C/C(=O)c2ccc(OC)cc2OC)cc1", "Potency": "inactive"},
      {"compound": "O=C(CCS)OCC(COC(=O)CCS)(COC(=O)CCS)COC(=O)CCS", "Potency": "inactive"},
      {"compound": "CNCc1ccc(NC(=O)c2c[nH]c3c2C(=O)CCC3)cc1", "Potency": "inactive"},
      {"compound": "CCCCCCCCCCCCCOS(=O)(=O)O", "Potency": "inactive"},
      {"compound": "O=C(Oc1ccccc1)c1ccc2ccccc2c1O", "Potency": "inactive"},
      {"compound": "Cc1ccc(N(CC2=NCCN2)c2cccc(O)c2)cc1", "Potency": "inactive"},
      {"compound": "CC(C)(O)CCc1ccccc1", "Potency": "inactive"},
      {"compound": "CCC(CO)(CO)CO", "Potency": "inactive"},
      {"compound": "O=C(/C=C/c1ccc([N+](=O)[O-])cc1)c1ccccc1", "Potency": "inactive"},
      {"compound": "O=C(O)c1cccc(C[C@@H]2COc3ccc(OCc4nc5cc(F)ccc5s4)cc3[C@@H]2O)c1", "Potency": "inactive"},
      {"compound": "O=c1[nH][nH]c(=O)c2cc([N+](=O)[O-])ccc12", "Potency": "inactive"},
      {"compound": "CC(=O)OCC1=C(C(=O)O)N2C(=O)[C@@H](NC(=O)CSc3ccncc3)[C@H]2SC1", "Potency": "inactive"},
      {"compound": "CC(C)N(C)C", "Potency": "inactive"},
      {"compound": "CC1CCCO1", "note": "(stereo not given)", "Potency": "inactive"},
      {"compound": "COc1cc(C(C)=O)ccc1OCCCN1CCC(c2noc3cc(F)ccc23)CC1", "Potency": "inactive"},
      {"compound": "CC(=O)OC(C)C[N+](C)(C)C", "note": "(stereo not given)", "Potency": "inactive"},
      {"compound": "COc1ccc2nc(S(=O)Cc3ncc(C)c(OC)c3C)[nH]c2c1", "note": "(stereo not given)", "Potency": "48 µM (active) and inactive"},
      {"compound": "CCN(CC)C(=O)/C(C#N)=C/c1cc(O)c(O)c([N+](=O)[O-])c1", "Potency": "26.6 µM (active)"},
      {"compound": "O=C(O)CCCc1c[nH]c2ccccc12", "Potency": "inactive"},
      {"compound": "C1CCCCC1", "Potency": "inactive"},
      {"compound": "O=C(O)CN1C(=O)c2cccc3cccc(c23)C1=O", "Potency": "inactive"},
      {"compound": "O=P(O)(O)Oc1ccccc1", "Potency": "inactive"}
    ]}
  ]
}
